Shown are actives, neighbours in structure and some others; about 21% of the full set was active somewhere.
HCV inh: inhibitors of hepatitis C virus infection | Huh7.5.1 HCVcc-Cre infection, luciferase reporter, 44 h | Potency, µM (top dose mostly 41.8 µM), inactives show at the top dose activity change, negative = inhibition, hits mostly inhibitors | hit rate 3.4% among 340,000; further: potency means the concentration at half of the fitted maximal effect; on the % scale 0 is the no-effect control and ±100 the full control effect
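Whole-lifecycle infectious HCVcc-Cre system; cells 1,000/well, compound then virus (~0.5 moi) added 4 h after plating, 44 h culture. Luciferase read 15 sec following 15 min substrate incubation, room temp.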
Pf growth 48h: inhibits P. falciparum growth in the first generation, 48 h | AID 504832 | Potency, µM (titrated, usually from 28.7 µM), without a hit: at the top dose activity change, negative = inhibition, actives largely listed as inhibitors | P. falciparum luciferase growth in erythrocytes, 48 h | hit rate 5.9% among 310,000; further: potency means the concentration at half of the fitted maximal effect; on the % scale 0 is the no-effect control and ±100 the full control effect
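Parasite viability was followed by luminescence of a genomically integrated firefly luciferase. Cultures held 0.1% parasitemia at 2% hematocrit (final), incubated under 5% CO2 at 37 C.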
Pf growth 96h: P. falciparum growth inhibition at 96 hours; P. falciparum luciferase reporter growth, 96 h; Potency, µM (series often up to 28.7 µM), for the others: at the top dose activity change, negative = inhibition, most hits filed as inhibitors; hit rate 6.9% among 320,000; further: potency means the concentration at half of the fitted maximal effect; on the % scale 0 is the no-effect control and ±100 the full control effect
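Two parasite generations (96 h, 37 C, 5% CO2) of compound exposure in infected erythrocytes (0.05% parasitemia, 2% hematocrit). Luciferase-reporter P. falciparum; decreased luminescence indicates inhibited growth, aimed at apicoplast-acting delayed death.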
Cycloheximide cs: counter-screen for Shiga toxin inhibitors: cycloheximide protein synthesis inhibition. cell reporter, cycloheximide protein synthesis inhibition counterscreen. max response, %. hit rate 12% among 300,000. AID 2314; in the data active means max response mostly above about 13%, no sharp cut-off; inactive means mostly below about 14%; further: read at 38.3 µM for the half of the compounds with a filed dose; 0% is about no effect
HCMV antiviral: blocks human cytomegalovirus replication; hit rate 4.5% among 410,000; activity change, negative = inhibition, % at 57.5 µM; AID 1259415; HFF cells, HCMV-luciferase reporter, 72 h; hits give low values; in the data active means activity change below about -60%; inconclusive means no clear call, values can overlap the other calls; inactive means above about -39%; further: on the % scale 0 is the no-effect control and ±100 the full control effect
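Luciferase read-out from HCMV-luciferase-infected HFFs (MOI 1 PFU/cell) 72 h post infection at 37C; compounds added after 16 h cell attachment; activity normalized between buffer-only basal and Salinomycin (10uM) inhibitor controls.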
Shiga toxin inh: inhibitors of Shiga toxin in Vero cells; Vero cells, Shiga toxin protein synthesis inhibition reporter; inhibition, % at 38.7 µM; hit rate 9.2% among 290,000; in the data active means inhibition mostly above about 28%, no sharp cut-off; inactive means mostly below about 43%; further: 0% is about no effect
* marks the source's active call; other numbers are inactive results; ? = inconclusive; / = no result shown; + = active, no number. Unless noted, the call rests on the fitted dose curve; in most records, active means well fitted inhibition curve with a large enough effect; inconclusive means small, poorly fitted or top-dose-only effect, or another doubt; inactive means no such curve, though single readings can be large or run the other way.

SMILES	HCV inh	Pf growth 48h	Pf growth 96h	Cycloheximide cs	HCMV antiviral	Shiga toxin inh
Cc1ccsc1/C=N/Nc1nc(=O)[nH]nc1C	?	?	-7%	34*	-7	112*
CC1CCN(c2ccc(C(=O)Nc3ccc4c(c3)OCO4)cc2[N+](=O)[O-])CC1	4.5µM*	?	?	8	-61*	16
Cc1cccc(C(=O)NCC(=O)N2CCC2)c1	10%	15%	33%	/	7	/
Cc1nc2cc(-c3ccccc3)ccc2o1	3%	/	18%	32*	-20	86*
COc1cccc(-c2nc(CS(=O)(=O)CC(=O)NC3CCCc4ccccc43)c(C)o2)c1 (stereo not given)	11µM*	/	?	7	?	31
O=C1c2ccccc2C(=O)N1Cc1nc(-c2ccncc2)no1	7%	19%	/	-2	32	-6
CC(C(=O)Nc1ccc(O)cc1)c1cccc(C(=O)c2ccccc2)c1 (stereo not given)	13µM*	4%	12%	11	-63*	-7
Cc1onc(-c2ccccc2)c1C(=O)Nc1nc2c(s1)CCCC2	?	9%	/	32*	-25	50
O=C(NCc1cc(Cl)cc(Cl)c1)c1ccc2nc([C@H]3C[C@H](O)[C@@H](CO)O3)[nH]c2c1	/	/	/	/	12	/
Clc1ccc(Oc2ccccc2)c2ncccc12	1%	-1%	1%	-4	-33	-4
COc1ccccc1CC(=O)Nc1nc(-c2ccc(F)c(F)c2)cs1	10µM*	?	?	26*	-20	44*
Cc1cc2c(s1)c1cnn(Cc3ccc(F)cc3)c(=O)c1n2C	/	/	/	10	/	4
O=C(c1ccc2ccccc2c1)c1cccc(F)c1C(=O)O	/	/	/	/	-8	/
Cc1ccc(CC(C(=O)O)C(C)C(=O)Nc2ccc(F)cc2)cc1 (stereo not given)	10%	3%	4%	-2	-37	-6
O=C(NN=C1CCCCCCC1)c1ccccn1	9%	59%	185%	23*	2	39
CCOc1ccc(NC(=O)CN(C)C(=O)c2ccc3c(c2)C(=O)N(CCC(C)C)C3=O)cc1OCC	/	47%	-2%	-4	9	-9
COc1ccc(CN(C)C(=O)C(CCSC)NS(=O)(=O)c2ccc3c(c2)OCCO3)c(OC)c1OC (stereo not given)	-8%	/	/	/	32	/
O=C(Nc1ccc(OC(F)(F)F)cc1)N1CCc2nc(NCc3cccc(Oc4ccccc4)c3)ncc2C1	/	/	/	/	-92*	/
N#C/C(=C(/O)COC(=O)c1ccc(O)cc1)c1nc2ccccc2[nH]1	9%	-2%	-16%	-1	-2	11
Cn1c(=S)[nH]c2c(c1=O)C(C)(C)Cc1ccccc1-2	-2%	48%	3.3µM*	-7	-12	-14
CCOC(=O)C1(Cc2cccc(Cl)c2)CCCN(C(=O)c2cccc(C)n2)C1 (stereo not given)	18µM*	?	?	2	1	-2
CC(C)c1ccc(S(=O)(=O)c2nnn3c2nc(N2CCN(C)CC2)c2sccc23)cc1	/	/	/	/	24	/
Cc1ccc(-c2nc3ccccc3c(=O)n2CCCN2CCOCC2)cc1	11%	-8%	?	15	25	54*
COc1ccc(Cn2nnnc2C(c2ccccc2Cl)N2CCN(C3CCCC3)CC2)cc1 (stereo not given)	-21%	15µM*	75%	-9	-33	-18
Nc1ncn(C2C[C@H](O)[C@@H](CO)O2)c(=O)n1 (stereo not given in full)	/	-3%	-11%	/	/	/
COc1cc(OC)cc(C(=O)Nc2ccccc2C(=O)N2CCCC2)c1	5%	122%	78%	30*	6	60*
C=CCOC(=O)C1=C[C@@H](c2ccc(Br)cc2)[C@H](CCCO)[C@@H](OCC)O1	-7%	?	9.3µM*	-2	-4	-16
COc1ccc(CCNC(=O)c2c(C)oc3ncn(CC(C)C)c(=O)c23)c(OC)c1	/	/	/	/	11	/
O=C1N=C(N2C=CC(=C3C=CNC=C3)C=C2)/C(=C/N=NC(=O)c2ccccc2O)S1	14%	-24%	3%	26*	36	54*

Source: PubChem
